Experimental data reported in ChEMBL document CHEMBL1201862, “PubChem BioAssay data set” (2004).
Screen size: about 270,000 compounds; about 5,800 (2.1%) were called active. About 16% were inconclusive and are not listed. The rule behind the calls is not given here. Many of the other results were omitted from the sample, so actives are more common in it than they were.

Each molecule was assayed against Microtubule-associated protein tau (Homo sapiens) (UniProt P10636) (assay: qHTS for Inhibitors of Tau Fibril Formation, Thioflavin T Binding. [Related pubchem assays: 596 ]).
Chain of Microtubule-associated protein tau (Homo sapiens) (P10636 whole entry): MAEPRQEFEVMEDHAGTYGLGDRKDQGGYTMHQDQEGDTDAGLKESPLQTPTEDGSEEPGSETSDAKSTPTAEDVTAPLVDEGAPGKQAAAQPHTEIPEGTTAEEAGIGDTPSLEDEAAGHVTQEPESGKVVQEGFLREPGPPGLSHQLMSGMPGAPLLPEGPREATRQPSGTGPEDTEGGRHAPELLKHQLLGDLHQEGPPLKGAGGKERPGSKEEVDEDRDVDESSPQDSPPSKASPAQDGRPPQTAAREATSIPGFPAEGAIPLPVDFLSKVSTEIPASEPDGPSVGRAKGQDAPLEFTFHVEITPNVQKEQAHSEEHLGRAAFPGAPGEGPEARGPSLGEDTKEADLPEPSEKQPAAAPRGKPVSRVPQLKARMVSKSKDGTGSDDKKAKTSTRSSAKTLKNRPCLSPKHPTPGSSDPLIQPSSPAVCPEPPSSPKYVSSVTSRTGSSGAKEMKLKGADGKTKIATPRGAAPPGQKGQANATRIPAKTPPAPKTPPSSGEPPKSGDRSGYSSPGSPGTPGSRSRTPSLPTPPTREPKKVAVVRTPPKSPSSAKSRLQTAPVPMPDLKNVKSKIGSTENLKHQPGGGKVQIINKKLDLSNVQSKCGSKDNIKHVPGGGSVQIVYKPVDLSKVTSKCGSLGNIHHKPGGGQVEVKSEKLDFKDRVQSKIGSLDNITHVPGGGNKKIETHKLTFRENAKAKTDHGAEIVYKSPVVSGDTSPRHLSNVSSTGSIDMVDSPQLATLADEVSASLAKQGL

Compound | Potency
O=C(O)c1cc(/N=N/c2ccc(S(=O)(=O)Nc3ccccn3)cc2)ccc1O | 12.6 µM (active)
